Compound activity as filed in PubChem BioAssay.
This is a sample that favours compounds with a hit; in the whole collection about 4% have one here.
D1 antag: Antagonist of Human D 1 Dopamine Receptor: qHTS; HEK293 TREx D1 cells, calcium flux, dopamine EC80; hits give low values; D(1A) dopamine receptor (Homo sapiens), P21728; activity change, negative = inhibition, % at 10 µM; AID 504652, 2011; 3.2% of 360,000 active; in the data active = activity change below about -30%; note: % is set by controls: 0 for no effect and ±100 for the full control effect
Target sequence (P21728 whole entry, looked up): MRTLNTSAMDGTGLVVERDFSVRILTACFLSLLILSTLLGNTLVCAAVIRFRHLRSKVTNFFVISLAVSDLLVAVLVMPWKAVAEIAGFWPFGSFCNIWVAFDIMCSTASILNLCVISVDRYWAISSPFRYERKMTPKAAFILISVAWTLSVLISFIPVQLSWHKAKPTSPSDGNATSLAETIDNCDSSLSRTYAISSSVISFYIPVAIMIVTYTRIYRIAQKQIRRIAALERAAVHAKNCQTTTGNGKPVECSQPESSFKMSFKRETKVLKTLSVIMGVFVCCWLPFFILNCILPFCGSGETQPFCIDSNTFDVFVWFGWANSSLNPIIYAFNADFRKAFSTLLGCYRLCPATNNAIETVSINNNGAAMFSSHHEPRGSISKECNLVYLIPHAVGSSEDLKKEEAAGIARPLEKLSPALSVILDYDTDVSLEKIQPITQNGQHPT
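Tetracycline-induced HEK293 Trex D1 cells, force-coupled to calcium, dye-loaded; compounds added and read 180 s, then EC80 dopamine added and calcium flux tracked kinetically another 180 s.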
D1 agonist: Allosteric Agonists of the Human D1 Dopamine Receptor: qHTS; D(1A) dopamine receptor (Homo sapiens), P21728; HEK293 T-REx D1 cells, calcium flux, agonist mode; AID 504660, 2011; 1% of 360,000 active; activation, % at 2 µM; note: 0% is about no effect
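Inducible HEK293 T-REx D1 cells, force-coupled to calcium signalling, were plated at 4000 cells/well with tetracycline and held overnight at 30 C. After no-wash calcium dye loading, compound-evoked calcium rise over 180 s flagged agonists.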
TRHR enhancer: qHTS for Small Molecule Agonists and Allosteric Enhancers of Human TRH Receptor: Primary Screen for Enhancers; Thyrotropin-releasing hormone receptor (Homo sapiens), P34981; 0.66% of 360,000 active; enhancement, % at 2 µM; AID 493056, 2011; TRHR cells, fluo-8 calcium fluorescence, EC20 TRH enhancement; in the data active = enhancement above about 30%; note: 0% is about no effect
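Enhancer read-out: after compound pinning and an initial kinetic agonist-mode read, an EC20 of TRH (10 nM final) was injected and fluo-8 calcium signal (Ex 480/Em 530) followed at 1 s/cycle for 100 cycles in TRHR-expressing cells.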
Glioma ERSR ind: qHTS for Inducers of the Endoplasmic Reticulum Stress Response (ERSR) in Human Glioma: qHTS; U87-MG GRP78 promoter luciferase reporter, 16 h; Potency, µM, for the others: at the top dose activation, usual class: activators; 0.02% of 420,000 active; active = well fitted activation curve with a large enough effect; note: potency is the fitted concentration of half-maximal effect; series mostly up to about 76 µM; % of control where 0% means no effect; nearly all actives have a fitted effect of over 35% in size
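ERSR induction read as luciferase luminescence (Bright-Glo, 10 min at room temperature) in stably transfected human U87-MG glioma cells exposed to compounds for 16 h, using GRP78 as sensor.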
D1 potentiator: Potentiators of Human D1 Dopamine Receptor: qHTS; HEK293 TREx D1 cells, calcium flux, dopamine EC20 potentiation; D(1A) dopamine receptor (Homo sapiens), P21728; potentiation, % at 10 µM; 0.036% of 360,000 active; AID 504651, 2011; in the data active = potentiation above about 30%; note: 0% is about no effect
TRHR agonist: qHTS for Small Molecule Agonists and Allosteric Enhancers of Human TRH Receptor: Primary Screen for Agonists; Thyrotropin-releasing hormone receptor (Homo sapiens), P34981; TRHR cells, calcium flux fluo-8, FDSS agonist mode; activation, % at 2 µM; 0.18% of 360,000 active; AID 493084, 2011; note: 0% is about no effect
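TRHR-expressing cells loaded with fluo-8 calcium dye; 23 nL library compound pin-transferred, kinetic FDSS fluorescence (Ex 480/Em 530) recorded about 180 s for agonist-induced calcium release, before a 10 nM TRH EC20 addition for potentiator mode.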
The depositor's hits bear a star; ? = inconclusive; . = no result shown. Cut-off read from the data, not from the text of the source, unless noted: active = activation above about 30%; inactive = the rest.

SMILES	D1 antag	D1 agonist	TRHR enhancer	Glioma ERSR ind	D1 potentiator	TRHR agonist
COc1ccc(-c2csc3ncnc(N4CCN(S(=O)(=O)c5cccc(Br)c5)CC4)c23)cc1	16	2	4	-2%	5	1
CC(C)(O)C#Cc1ccc(C(=O)N2CCN(C(=O)c3ccco3)CC2)cc1	12	2	2	-4%	-1	1
COc1cccc(C(=O)NCCN2CCN(c3ccc(Cl)cc3)CC2)c1	4	1	-1	0%	-4	-1
CCOc1ccccc1C(=O)NC1CCN(Cc2nnnn2C2CCCC2)CC1	3	3	-4	-3%	-3	0
CN(Cc1ccccc1)c1ncnc2[nH]ncc12	.	.	.	-1%	.	.
COc1c(Cl)cc(Cl)cc1/C=C(\C#N)c1nc(-c2ccc(Cl)cc2)cs1	15	3	7	-1%	0	-1
COCCNC(=O)C1CCC(CNS(=O)(=O)c2cccc3nsnc23)CC1 (configuration not stated)	34	1	-6	-5%	2	0
Cc1[nH]n(-c2ccc(C(=O)O)cc2)c(=O)c1CCO	5	0	1	-2%	9	0
O=C(c1cccnc1)N1CCN(Cc2cccc(Br)c2)CC1	-2	3	13	0%	3	0
Cc1cc(C)n(-c2ccc(NC(=O)C3CCCCN3Cc3cccc4c3OCO4)cc2)n1 (configuration not stated)	3	3	30*	-4%	1	0
Cn1cc(CNC(=O)c2cc(-c3ccccc3)nc3ccc(Br)cc23)cn1	-34*	2	-1	-2%	-1	0
CC1CCN(S(=O)(=O)c2ccc(C(=O)N3CCOCC3)cc2)CC1	-35*	0	-6	0%	-6	0
COC(=O)N/N=C\c1c(C)[nH]n(-c2ccccc2)c1=O	-3	1	2	0%	-8	0
CC(=O)Nc1ccc(S(=O)(=O)Nc2ccc3c(c2)OCCO3)cc1Cl	-31*	13	-7	-1%	-11	1
O=C(CCCN1C(=O)c2cccnc2C1=O)Nc1ccc(Br)cc1	-55*	-1	9	1%	-5	0
CCn1c(C)c(C(C)=O)c(N2CCCCC2)nc1=S	-89*	4	4	2%	-16	0
Oc1cc2c(cc1O)[C@@H](c1ccccc1)CNCC2	-91*	5	-7	-4%	-6	-1
COc1ccc(CC(=O)Oc2ccc(C)cc2Br)cc1OC	-32*	12	-7	1%	-4	0
CCSc1nc(C)c(C)c(=O)[nH]1	-24	1	8	-4%	-5	-1
CCCOc1ccc2c(C)c(CC(=O)OC)c(=O)oc2c1	1	-2	5	0%	-2	0
CC1CN(C(=O)COc2ccc3ccccc3c2Br)CC(C)O1 (configuration not stated)	-14	0	-3	8%	-7	0
C=CCn1c(NCc2c[nH]c3ccccc23)nc2ccccc21	-59*	1	0	2%	-14	0
Cc1ccc(O)c(NC(=S)NC(=O)Cc2ccc(Cl)cc2)c1	-62*	96*	-24	?	-28	19
COC(=O)C1=C(C)NC(=O)CC1c1ccccc1F (configuration not stated)	-18	0	-6	-2%	-7	1
Cc1ccc2cc(C#N)c(N3CCCN(C(=O)C4CCCO4)CC3)nc2c1 (configuration not stated)	-44*	2	1	-1%	3	-1
SMILES	D1 antag	D1 agonist	TRHR enhancer	Glioma ERSR ind	D1 potentiator	TRHR agonist
O=C(Cn1cc(SCc2ccc(Br)cc2)c2ccccc21)N1CCCCC1	-3	2	-5	4%	-4	0
COC(=O)c1ccc(OC)c(CN2CCCN(Cc3cc(C)ccc3C)S2(=O)=O)c1	-6	6	-4	-1%	-5	1
Cc1c(C(=O)N2CCN(C)CC2)oc2ccc(Br)cc12	-1	3	6	1%	-4	0
O=c1nc(N(c2ccccc2)c2ccccc2)[nH]c(=O)[nH]1	3	1	2	-5%	4	2
CC1CCc2c(cc(-c3ccccc3)n2-c2ccc(C(=O)NC(C)C)cc2)C1 (configuration not stated)	-39*	7	2	-7%	-5	1
COc1ccc(NS(=O)(=O)c2cccc(NC(=O)c3cnccn3)c2)cc1Br	-31*	7	-1	-3%	-3	0
O=C(C1CC(=O)N(C2CCCC2)C1)N1CCN(c2ccccc2F)CC1 (configuration not stated)	11	5	-2	-1%	.	0
Fc1cccc(NC(=S)N2CCN(c3ccccn3)CC2)c1	-13	6	0	-2%	-11	0
OC(CNCCc1ccc(C(F)(F)F)cc1)COc1ccc2ccccc2c1 (configuration not stated)	10	106*	-1	-14%	7	5
O=C(NCc1ccc(F)cc1)c1ccc2c(c1)nnn2C1CCCC1	-19	11	-2	-1%	-2	-1
OC(c1cc(C(F)(F)F)nc2c(C(F)(F)F)cccc12)C1CCCCN1 (configuration not stated)	-10	160*	6	-11%	34*	0
O=C1NC(=S)S/C1=C\c1ccc2ccccc2c1	-31*	3	-5	2%	-2	0
c1ccc(Nc2nc(N3CCCCC3)nc(N3CCNCC3)n2)cc1	38	42*	3	-5%	4	0
O=[N+]([O-])c1cc(S(=O)(=O)N2CCCC2)ccc1OCc1ccccc1	-7	22	12	2%	0	0
CCC(CC)C(=O)Nc1cc(Cl)ccc1C	-4	1	-5	.	-4	0
O=C(NCCn1ccc2ccccc21)c1cccc([N+](=O)[O-])c1	-37*	8	-3	2%	-3	0
COc1ccc(Nc2nc(-c3c[nH]c4ccccc34)cs2)cc1	-39*	3	7	-2%	-1	1
O=C(NCc1ccc2c(c1)CCN2C(=O)c1ccncc1)c1ccccc1Br	-31*	9	-3	-4%	-4	0
